This note sets out measurements from the supplement of paper PMC6555819.

The test system of one assay is RARb homodimer (NR concentration 270 nM). In words: PBM binding z-score (relative to random genomic background probes); higher = stronger binding; sequences stand for … in GC…GCGATTGACAGCGTAGAATGAAGG
An outline of the steps: (§1)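 Probes were double-stranded and carried 34-nt variable regions with direct-repeat seeds, single-nucleotide variants, half-site ablations and random human genomic background sequences, printed on custom Agilent 4×180K protein-binding microarrays. Arrays were incubated 1 h with ligand-free nuclear receptor dimers in PBS pH 7.4, 2% milk, 0.02% Triton X-100, 1 mM DTT, 0.2 mg/mL BSA and 0.4 mg/ml salmon testes DNA. Antibodies against each partner (one per run) detected binding, and scanned fluorescence was regression-normalized. Binding z-scores use the random background probes as reference.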
As for GATACAGGCTCAGCTAGAGGCCAGAGTATGGAAA, the PBM binding z-score was -0.469.
On the same count and under the same terms, in the case of ACTTACGGGTCAACGAGGTTATGGCACGCGTATA it was 3.9.
Same read-out and setting: the result for TCTTGTAGATCAATAGAGGTGAAGAAAGTGCGCT reads 0.962.
CGAACTAGGTCATTGACAGAACAGTGAATAGTAA gave a PBM binding z-score of 2.34.
Still for that read-out and setting: the result for TCTAGTTAGTCACGGAGGTCACACACGACGGGTA reads 3.95.
Same read-out and setting: the result for CCTGCTAGGTCATGGCCAGCTAATCTACAGTATG reads 3.06; that for ATCTCAAGGTAACCAAGTTCAGTGAATGCCGAAC, 1.51.
On the same count and under the same terms, the result for CCTAGCAGGCTAATCTGGGTCACTCAAGGCTTGA reads 1.8; that for CCTACCGGGCCAAAGGTCATTGATTCCAATGCTC, 4.57.
Turning to TCTAGTTGGTCACGGATGTCACACACGACGGGTA, the PBM binding z-score worked out at 1.57.
On the same count and under the same terms, the result for CAAACTAGGTCAAAGCTCAAAGTCGAGCCAACCA reads 2.4.
Regarding TGAATGAGGATATAAGATCAGGGAACGTTGCAAA, the PBM binding z-score was -0.689.
Still for that read-out and setting: the result for TCTCGGAGGACACGAATGGTCAGAGCTCGACATC reads 0.664; that for CCTACTGGGCCAAAAAGGTCATCGATGCCGATAA, 4.84.
For the sequence ATCTCTAGGTAACAAGTTCTGTGAAAGAGAGGAC, the PBM binding z-score worked out at 0.522.
As to CGTACAAGGTCAATGCTAGGTCAGTGAAAGCATT, the PBM binding z-score was 5.18.
Still for that read-out and setting: the result for ACTCGAAGGACAAAGGTCAGAGCTACGCCAGTGA reads 4.53.
For CCTGCTAGGTCAATGGCCAGCTAAAGCAGCTCGC, the PBM binding z-score was 2.64.
Turning to TCTAGCAGGCCAGAGGGTCGCTCAAGAGGTACGG, the PBM binding z-score came out at 0.452.
On to ATACCGAGGTGATCGTGAGGTCGTTGATACTAAC, for which the PBM binding z-score worked out at 1.77.
Still for that read-out and setting: the result for CGTGCTAGGTCATGGTCAGCTAATCTACAGTATG reads 3.2.
For CGAACGAGGGCATGTGTTGATAGCAAATGCCGAT, the PBM binding z-score worked out at 0.926.
Still for that read-out and setting: the result for CCTAGCAGGCCAATCTGGGGCACTCAAGGCTTGA reads 0.233.
On the same count and under the same terms, in the case of CCGACTGGGGCAGAAGGGTTACCATACCATCCGG it was 1.08; in that of ATCTCTAGGTAAAGATAGTTCAGTGGATGCAAAT, 0.847.
On the same count and under the same terms, the result for CGAATTAGGTCATTGACAGGACAGTGAATAGTAA reads 2.68; that for GTACCAAGGTGAATACGTCGTTGATGAGTAGGCG, 0.139; that for ATATGTAGGTTACATCCGGGTGATTCAGGCTATG, 0.887.
CCTAGTTGGTCTGGAGGTCACACACCGGATATGA returned a PBM binding z-score of 4.22.
On the same count and under the same terms, in the case of AACGAAAGGTCGAGGTGAGTATAGAGAAAGGGAA it was 2.86; in that of CGAACTAGGTCAAGGACAGTGGATCTCCGCACGC, 3.1.
With ATTACAGGGTCATCGTAGGCCAGAGTACGCACAG, the PBM binding z-score turned out to be 3.91.
ATCGAAAGGTAGACGAGGTGAGTATACACCGTTT returned a PBM binding z-score of 0.107.
TTACCAAGGTGAAGGTCGTTGAACCCTCTGTAGA yielded a PBM binding z-score of 2.16.
In the case of CCTCGGAGGACAGCAGGTCAGAGCTGTCCGCTTT, the PBM binding z-score amounted to 2.25.
Same read-out and setting: the result for TCTATTACTTGATTAGGGCAACCGAAACAGCGGA reads 0.543; that for AGAAGGAGGTTACCAAAGATCAGGGAAACGCTTG, 1.11; that for CGTCACAGTTCAACTAAGGTAACGTAAAGCACGC, 2.56.
On the same count and under the same terms, the result for GCTAGTAGGCCATTTGGGTCACTCAATGACGGGC reads 2.03.

The subject of a further assay is RARg:RXRa (NR concentration 270 nM, RXRa partner concentration 90 nM). The assay is described as above. An outline of the steps:
as §1
The sequence GATACAGGCTCAGCTAGAGGCCAGAGTATGGAAA came in with a PBM binding z-score of -0.109.
Same read-out and setting: in the case of ACTTACGGGTCAACGAGGTTATGGCACGCGTATA it was 5.75; in that of TCTTGTAGATCAATAGAGGTGAAGAAAGTGCGCT, 0.365.
Sequence CGAACTAGGTCATTGACAGAACAGTGAATAGTAA returned a PBM binding z-score of 3.64.
Same read-out and setting: in the case of TCTAGTTAGTCACGGAGGTCACACACGACGGGTA it was 3.7.
On the same count and under the same terms, the result for CCTGCTAGGTCATGGCCAGCTAATCTACAGTATG reads 3.9; that for ATCTCAAGGTAACCAAGTTCAGTGAATGCCGAAC, 1.21.
CCTAGCAGGCTAATCTGGGTCACTCAAGGCTTGA: the PBM binding z-score came to 0.393.
The same measure, in the same setting: the result for CCTACCGGGCCAAAGGTCATTGATTCCAATGCTC reads 5.86.
The sequence TCTAGTTGGTCACGGATGTCACACACGACGGGTA yielded a PBM binding z-score of 1.43.
In the case of CAAACTAGGTCAAAGCTCAAAGTCGAGCCAACCA, the PBM binding z-score came out at 4.14.
As to TGAATGAGGATATAAGATCAGGGAACGTTGCAAA, the PBM binding z-score was 0.125.
As to TCTCGGAGGACACGAATGGTCAGAGCTCGACATC, the PBM binding z-score turned out to be 0.332.
CCTACTGGGCCAAAAAGGTCATCGATGCCGATAA: the PBM binding z-score amounted to 5.18.
The sequence ATCTCTAGGTAACAAGTTCTGTGAAAGAGAGGAC registered a PBM binding z-score of 0.565.
Same read-out and setting: the result for CGTACAAGGTCAATGCTAGGTCAGTGAAAGCATT reads 7.9; that for ACTCGAAGGACAAAGGTCAGAGCTACGCCAGTGA, 5.85.
On the same count and under the same terms, in the case of CCTGCTAGGTCAATGGCCAGCTAAAGCAGCTCGC it was 3.43; in that of TCTAGCAGGCCAGAGGGTCGCTCAAGAGGTACGG, 0.125; in that of ATACCGAGGTGATCGTGAGGTCGTTGATACTAAC, 2.74.
Same read-out and setting: in the case of CGTGCTAGGTCATGGTCAGCTAATCTACAGTATG it was 3.97.
CGAACGAGGGCATGTGTTGATAGCAAATGCCGAT showed a PBM binding z-score of 1.08.
The sequence CCTAGCAGGCCAATCTGGGGCACTCAAGGCTTGA displayed a PBM binding z-score of -0.125.
Take CCGACTGGGGCAGAAGGGTTACCATACCATCCGG: the PBM binding z-score was 0.666.
The same measure, in the same setting: in the case of ATCTCTAGGTAAAGATAGTTCAGTGGATGCAAAT it was 0.4; in that of CGAATTAGGTCATTGACAGGACAGTGAATAGTAA, 4.6.
On to GTACCAAGGTGAATACGTCGTTGATGAGTAGGCG, for which the PBM binding z-score is 0.764.
Still for that read-out and setting: the result for ATATGTAGGTTACATCCGGGTGATTCAGGCTATG reads 1.19; that for CCTAGTTGGTCTGGAGGTCACACACCGGATATGA, 4.49.
Turning to AACGAAAGGTCGAGGTGAGTATAGAGAAAGGGAA, the PBM binding z-score is 4.68.
CGAACTAGGTCAAGGACAGTGGATCTCCGCACGC had a PBM binding z-score of 3.74.
On the same count and under the same terms, in the case of ATTACAGGGTCATCGTAGGCCAGAGTACGCACAG it was 5.86; in that of ATCGAAAGGTAGACGAGGTGAGTATACACCGTTT, 0.927.
Turning to TTACCAAGGTGAAGGTCGTTGAACCCTCTGTAGA, the PBM binding z-score came out at 1.94.
The same measure, in the same setting: the result for CCTCGGAGGACAGCAGGTCAGAGCTGTCCGCTTT reads 2.17; that for TCTATTACTTGATTAGGGCAACCGAAACAGCGGA, 0.675; that for AGAAGGAGGTTACCAAAGATCAGGGAAACGCTTG, 1.66.
The same measure, in the same setting: the result for CGTCACAGTTCAACTAAGGTAACGTAAAGCACGC reads 3.25.
As to GCTAGTAGGCCATTTGGGTCACTCAATGACGGGC, the PBM binding z-score came out at 0.972.
